Experimental data as given in the supplement of paper PMC11732987, “Enantioselective OTUD7B fragment discovery through chemoproteomics screening and high-throughput optimisation” (Communications Chemistry, 2025).

What was measured:
Test in all cases: log2 ratio of Biotin-Ahx-Ub-VS probe labelling (fragment/DMSO); higher = less target engagement (more negative = stronger competition), active = hit call of the paper (q ≤ 0.05, log2 ratio ≤ -1)
Settings in all cases: compound concentration: 200 uM; treatment time: 3 h
[1] = molecular target: T1, USP19 (UniProt O94966)
T1 sequence (whole entry): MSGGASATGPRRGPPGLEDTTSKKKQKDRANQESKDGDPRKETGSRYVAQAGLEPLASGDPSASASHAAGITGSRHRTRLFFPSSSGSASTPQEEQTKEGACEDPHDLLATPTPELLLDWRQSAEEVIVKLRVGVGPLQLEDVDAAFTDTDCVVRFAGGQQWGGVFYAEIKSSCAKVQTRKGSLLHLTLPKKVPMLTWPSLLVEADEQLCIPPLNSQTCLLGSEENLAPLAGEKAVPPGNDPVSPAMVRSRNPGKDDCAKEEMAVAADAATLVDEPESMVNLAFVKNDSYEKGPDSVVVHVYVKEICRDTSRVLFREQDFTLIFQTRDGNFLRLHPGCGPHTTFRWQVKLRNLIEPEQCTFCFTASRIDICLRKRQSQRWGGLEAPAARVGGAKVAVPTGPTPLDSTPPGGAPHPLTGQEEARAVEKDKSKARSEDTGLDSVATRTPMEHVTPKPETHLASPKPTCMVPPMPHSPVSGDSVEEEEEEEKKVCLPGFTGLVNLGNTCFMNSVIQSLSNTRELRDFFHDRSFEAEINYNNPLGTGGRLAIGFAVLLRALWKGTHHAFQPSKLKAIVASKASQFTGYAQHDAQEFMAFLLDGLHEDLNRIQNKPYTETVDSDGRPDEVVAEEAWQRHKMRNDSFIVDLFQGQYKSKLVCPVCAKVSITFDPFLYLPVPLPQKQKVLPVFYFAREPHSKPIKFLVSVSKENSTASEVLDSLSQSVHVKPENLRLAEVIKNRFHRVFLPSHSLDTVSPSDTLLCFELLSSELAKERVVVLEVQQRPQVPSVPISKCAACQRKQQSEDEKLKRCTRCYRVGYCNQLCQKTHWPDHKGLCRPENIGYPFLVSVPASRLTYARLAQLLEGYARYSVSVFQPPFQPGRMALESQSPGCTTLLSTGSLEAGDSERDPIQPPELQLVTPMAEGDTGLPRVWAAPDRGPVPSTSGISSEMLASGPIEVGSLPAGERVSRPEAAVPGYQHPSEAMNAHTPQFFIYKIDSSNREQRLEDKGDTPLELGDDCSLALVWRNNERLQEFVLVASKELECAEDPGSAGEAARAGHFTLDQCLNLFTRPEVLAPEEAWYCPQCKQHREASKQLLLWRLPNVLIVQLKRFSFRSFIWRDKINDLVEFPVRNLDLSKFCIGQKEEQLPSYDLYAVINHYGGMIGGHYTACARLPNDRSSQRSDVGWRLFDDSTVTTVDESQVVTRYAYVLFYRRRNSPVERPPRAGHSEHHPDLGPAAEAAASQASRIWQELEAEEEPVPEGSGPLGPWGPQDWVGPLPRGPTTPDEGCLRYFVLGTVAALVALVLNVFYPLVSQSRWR
Outline: (§1)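 Average log2 ratios of fragment over vehicle were obtained by unpaired t-test from global-median-normalised Spectronaut label-free quantities. Proteins with ≥2 unique peptides were included. HEK293T lysate (495 µg per sample) was treated in triplicate with fragment at 200 µM or vehicle for 3 h, then with Biotin-Ahx-Ub-VS at 0.5 µM final for 1 h, and labelled DUBs were NeutrAvidin-enriched and run by diaPASEF LC-MS/MS.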

[2] = molecular target: T2, USP22 (UniProt Q9UPT9)
T2 sequence (whole entry): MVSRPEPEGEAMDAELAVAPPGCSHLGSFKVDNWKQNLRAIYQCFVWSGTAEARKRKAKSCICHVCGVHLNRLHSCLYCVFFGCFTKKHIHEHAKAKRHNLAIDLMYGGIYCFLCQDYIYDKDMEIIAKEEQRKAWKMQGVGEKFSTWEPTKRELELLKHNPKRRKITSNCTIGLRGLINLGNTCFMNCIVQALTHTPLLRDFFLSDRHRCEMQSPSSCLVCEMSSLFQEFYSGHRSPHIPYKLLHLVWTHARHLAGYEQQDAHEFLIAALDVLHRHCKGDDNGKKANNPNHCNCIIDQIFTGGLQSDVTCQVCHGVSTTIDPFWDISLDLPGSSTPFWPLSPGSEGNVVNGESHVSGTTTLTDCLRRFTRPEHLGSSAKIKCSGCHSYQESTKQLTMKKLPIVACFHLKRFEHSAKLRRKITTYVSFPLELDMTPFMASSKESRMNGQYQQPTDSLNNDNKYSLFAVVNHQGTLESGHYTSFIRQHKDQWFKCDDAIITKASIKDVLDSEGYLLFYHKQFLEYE
Outline: as §1

[3] = molecular target: USP24 (UniProt Q9UPU5)
Sequence of USP24 (Q9UPU5 whole entry): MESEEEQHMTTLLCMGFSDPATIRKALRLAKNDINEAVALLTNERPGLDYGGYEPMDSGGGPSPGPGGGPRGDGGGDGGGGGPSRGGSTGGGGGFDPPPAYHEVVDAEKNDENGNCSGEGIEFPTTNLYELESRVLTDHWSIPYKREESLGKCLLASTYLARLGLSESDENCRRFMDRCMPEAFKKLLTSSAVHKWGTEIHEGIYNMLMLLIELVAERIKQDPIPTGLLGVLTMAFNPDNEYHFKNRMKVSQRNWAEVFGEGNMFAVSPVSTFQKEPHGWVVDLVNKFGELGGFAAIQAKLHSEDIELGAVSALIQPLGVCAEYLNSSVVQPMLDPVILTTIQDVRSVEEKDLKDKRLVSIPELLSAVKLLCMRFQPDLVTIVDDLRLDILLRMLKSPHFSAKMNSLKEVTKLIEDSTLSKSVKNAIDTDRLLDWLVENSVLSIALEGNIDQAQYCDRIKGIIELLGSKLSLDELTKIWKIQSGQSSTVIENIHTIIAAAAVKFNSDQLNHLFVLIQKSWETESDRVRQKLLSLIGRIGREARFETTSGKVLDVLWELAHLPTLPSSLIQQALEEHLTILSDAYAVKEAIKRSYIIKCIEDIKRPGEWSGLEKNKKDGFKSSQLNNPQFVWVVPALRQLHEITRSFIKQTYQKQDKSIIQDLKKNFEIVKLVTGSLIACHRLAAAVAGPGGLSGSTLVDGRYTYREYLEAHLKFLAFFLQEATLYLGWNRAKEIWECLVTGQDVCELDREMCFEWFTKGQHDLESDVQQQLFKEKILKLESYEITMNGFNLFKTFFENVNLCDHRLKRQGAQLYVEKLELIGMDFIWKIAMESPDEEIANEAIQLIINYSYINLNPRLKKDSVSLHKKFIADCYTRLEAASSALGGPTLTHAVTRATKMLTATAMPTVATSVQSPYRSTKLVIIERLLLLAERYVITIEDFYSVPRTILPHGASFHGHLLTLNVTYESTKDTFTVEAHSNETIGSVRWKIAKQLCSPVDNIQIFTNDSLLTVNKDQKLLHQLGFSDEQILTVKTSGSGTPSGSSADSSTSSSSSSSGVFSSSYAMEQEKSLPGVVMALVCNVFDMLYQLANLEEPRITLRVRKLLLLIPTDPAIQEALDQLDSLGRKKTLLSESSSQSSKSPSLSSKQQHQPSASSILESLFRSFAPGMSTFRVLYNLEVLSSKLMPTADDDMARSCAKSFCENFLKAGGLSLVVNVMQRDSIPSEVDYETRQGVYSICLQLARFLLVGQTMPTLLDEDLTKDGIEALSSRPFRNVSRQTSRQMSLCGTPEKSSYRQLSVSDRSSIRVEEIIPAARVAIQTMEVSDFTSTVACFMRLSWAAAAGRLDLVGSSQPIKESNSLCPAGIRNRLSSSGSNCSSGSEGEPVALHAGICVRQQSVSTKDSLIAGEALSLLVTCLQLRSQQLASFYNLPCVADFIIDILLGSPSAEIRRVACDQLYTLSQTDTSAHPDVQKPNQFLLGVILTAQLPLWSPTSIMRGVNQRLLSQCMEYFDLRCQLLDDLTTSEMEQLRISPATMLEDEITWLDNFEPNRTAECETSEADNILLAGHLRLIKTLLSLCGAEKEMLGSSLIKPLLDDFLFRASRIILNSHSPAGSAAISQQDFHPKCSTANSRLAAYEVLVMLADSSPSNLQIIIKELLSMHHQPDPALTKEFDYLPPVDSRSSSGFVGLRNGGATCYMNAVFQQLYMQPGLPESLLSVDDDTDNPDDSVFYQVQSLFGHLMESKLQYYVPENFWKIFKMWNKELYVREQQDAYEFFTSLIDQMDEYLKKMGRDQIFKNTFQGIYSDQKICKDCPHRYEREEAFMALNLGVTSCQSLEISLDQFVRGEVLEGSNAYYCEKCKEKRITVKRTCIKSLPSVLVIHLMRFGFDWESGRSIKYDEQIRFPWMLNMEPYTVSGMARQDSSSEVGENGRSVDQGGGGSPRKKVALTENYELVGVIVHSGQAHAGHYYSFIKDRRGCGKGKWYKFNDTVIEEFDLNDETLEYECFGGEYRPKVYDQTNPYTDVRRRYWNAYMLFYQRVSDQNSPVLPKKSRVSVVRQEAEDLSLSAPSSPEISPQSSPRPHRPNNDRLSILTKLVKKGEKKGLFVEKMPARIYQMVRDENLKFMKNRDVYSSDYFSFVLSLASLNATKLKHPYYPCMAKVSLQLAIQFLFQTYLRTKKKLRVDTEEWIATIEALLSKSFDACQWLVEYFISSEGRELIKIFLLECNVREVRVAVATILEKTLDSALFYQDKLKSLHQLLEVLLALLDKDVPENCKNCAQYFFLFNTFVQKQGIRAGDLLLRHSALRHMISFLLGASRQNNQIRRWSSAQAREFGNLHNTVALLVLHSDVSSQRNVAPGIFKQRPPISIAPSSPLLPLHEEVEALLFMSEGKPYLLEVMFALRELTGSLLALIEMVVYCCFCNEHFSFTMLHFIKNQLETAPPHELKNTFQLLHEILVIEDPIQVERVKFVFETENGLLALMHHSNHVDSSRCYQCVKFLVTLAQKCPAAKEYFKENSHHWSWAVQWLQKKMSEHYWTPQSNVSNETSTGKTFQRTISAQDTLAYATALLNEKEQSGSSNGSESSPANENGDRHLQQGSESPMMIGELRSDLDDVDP
Outline: as §1

[4] = molecular target: T3, USP25 (UniProt Q9UHP3)
T3 sequence (whole entry): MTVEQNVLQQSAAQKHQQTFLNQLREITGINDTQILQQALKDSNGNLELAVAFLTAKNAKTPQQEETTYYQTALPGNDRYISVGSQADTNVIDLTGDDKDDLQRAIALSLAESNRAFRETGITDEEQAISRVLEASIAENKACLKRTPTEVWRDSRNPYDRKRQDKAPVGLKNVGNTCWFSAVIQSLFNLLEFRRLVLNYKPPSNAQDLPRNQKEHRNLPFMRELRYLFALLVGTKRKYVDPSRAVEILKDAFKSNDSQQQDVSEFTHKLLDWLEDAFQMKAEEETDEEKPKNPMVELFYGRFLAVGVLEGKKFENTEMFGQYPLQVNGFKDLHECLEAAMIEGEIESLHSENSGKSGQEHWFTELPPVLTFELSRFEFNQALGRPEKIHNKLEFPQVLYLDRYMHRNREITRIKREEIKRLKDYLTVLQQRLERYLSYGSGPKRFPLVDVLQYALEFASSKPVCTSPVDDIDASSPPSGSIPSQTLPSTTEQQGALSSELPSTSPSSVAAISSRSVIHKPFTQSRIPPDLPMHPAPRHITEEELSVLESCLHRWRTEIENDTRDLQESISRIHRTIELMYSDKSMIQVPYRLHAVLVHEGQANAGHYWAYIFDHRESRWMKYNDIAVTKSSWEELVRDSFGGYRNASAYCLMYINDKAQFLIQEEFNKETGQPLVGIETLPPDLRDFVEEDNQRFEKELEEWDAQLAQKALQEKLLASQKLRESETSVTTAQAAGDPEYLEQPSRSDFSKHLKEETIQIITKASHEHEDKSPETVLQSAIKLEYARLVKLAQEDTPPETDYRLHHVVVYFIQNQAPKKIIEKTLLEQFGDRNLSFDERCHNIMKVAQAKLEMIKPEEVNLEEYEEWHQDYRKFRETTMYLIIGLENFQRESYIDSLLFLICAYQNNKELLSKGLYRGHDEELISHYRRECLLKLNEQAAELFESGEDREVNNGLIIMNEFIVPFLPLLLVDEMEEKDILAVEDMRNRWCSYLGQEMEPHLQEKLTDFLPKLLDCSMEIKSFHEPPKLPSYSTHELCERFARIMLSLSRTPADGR
Outline: as §1

[5] = molecular target: T4, USP28 (UniProt Q96RU2)
T4 sequence (whole entry): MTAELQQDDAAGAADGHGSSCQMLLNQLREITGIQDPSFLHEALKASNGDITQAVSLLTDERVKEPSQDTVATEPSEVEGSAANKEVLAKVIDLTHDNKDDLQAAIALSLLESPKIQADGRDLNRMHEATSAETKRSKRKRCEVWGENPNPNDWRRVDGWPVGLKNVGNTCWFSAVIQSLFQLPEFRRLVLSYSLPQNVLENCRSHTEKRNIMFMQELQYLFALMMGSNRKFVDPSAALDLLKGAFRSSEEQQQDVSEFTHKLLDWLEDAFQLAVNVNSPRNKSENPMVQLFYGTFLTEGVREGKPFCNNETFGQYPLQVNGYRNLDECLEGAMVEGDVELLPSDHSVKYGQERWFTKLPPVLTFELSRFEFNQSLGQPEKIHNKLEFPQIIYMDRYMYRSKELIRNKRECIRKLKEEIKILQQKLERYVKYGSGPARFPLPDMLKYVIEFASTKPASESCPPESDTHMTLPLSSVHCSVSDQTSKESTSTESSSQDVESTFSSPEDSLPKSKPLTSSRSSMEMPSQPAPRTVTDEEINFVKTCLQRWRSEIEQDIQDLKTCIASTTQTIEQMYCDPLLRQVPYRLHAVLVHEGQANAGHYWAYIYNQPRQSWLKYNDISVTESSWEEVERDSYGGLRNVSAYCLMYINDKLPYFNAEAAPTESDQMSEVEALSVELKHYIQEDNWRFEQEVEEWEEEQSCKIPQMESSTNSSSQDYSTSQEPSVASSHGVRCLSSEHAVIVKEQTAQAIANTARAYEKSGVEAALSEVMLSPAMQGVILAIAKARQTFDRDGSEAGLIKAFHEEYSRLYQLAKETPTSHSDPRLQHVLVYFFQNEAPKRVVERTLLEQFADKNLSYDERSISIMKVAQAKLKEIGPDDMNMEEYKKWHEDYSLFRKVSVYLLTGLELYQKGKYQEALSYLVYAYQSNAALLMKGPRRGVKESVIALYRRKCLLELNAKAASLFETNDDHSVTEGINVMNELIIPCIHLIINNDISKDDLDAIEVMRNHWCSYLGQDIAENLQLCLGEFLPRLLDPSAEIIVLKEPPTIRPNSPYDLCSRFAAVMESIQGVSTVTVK
Outline: as §1

Measured: log2 ratio of Biotin-Ahx-Ub-VS probe labelling

Cl.O=C(CCl)N1CCc2ncncc2C1
inactive: [1] -0.554 | [2] -0.0201 | [3] -0.491 | [4] -0.276 | [5] -0.582
